Assay results as given in the supplement of paper PMC10338343.
± gives the standard deviation. Whole data set: some 3,000 sequences, median “pre-steady-state target cleavage rate” near 0.0079, cut for the highest 2% near 0.2. Shown is part of a subset that was picked to be rich in the highest values.

Test system: MILI (PIWIL2) piRISC loaded with piRNA #2 (26 nt)
Test: pre-steady-state target cleavage rate (min^-1); MIWI and MILI are mouse PIWI proteins and EfPiwi is from a freshwater sponge; tags in brackets are library labels; higher = faster piRNA-guided slicing of the target
Conditions: guide: piRNA #2 5'p-UUAGGUAACCCAGUAGAUCCAGAGGA; auxiliary factor: 500 nM mouse GTSF1
Experimental: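 Cleave-'n-Seq: a library of target RNAs (target site embedded in constant flanks, ACAGCATTCCGCGTTAGTGATATCCG... 5' flank; DNA-blocked outside the site) at 0.1 nM was incubated with 1 nM active mouse MILI or MIWI piRISC (synthetic 5'-monophosphorylated piRNA guide) with or without 500 nM mouse GTSF1 at 33 °C for 1 min to 16 h. Uncleaved targets were sequenced and normalised to non-target controls, and the pooled three trials were fitted to a burst-and-steady-state model to give the pre-steady-state cleavage rate (min^-1; k3 is constrained to at most 1e-4). Sequence is the target site only; target names encode pairing extent (gX:gY) and contiguous / 1-mismatch / 2-mismatch / bulge geometry. Fits with R² ≤ 0 are excluded.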

Sequence | pre-steady-state target cleavage rate
CUUAUCCUCUGGGUCUACUGGGUUACCUAA | 0.206 ± 0.035
CUUAUCCUCUGGAUGUAGUGGGUUACCUAA | 0.0679 ± 0.01
CUUAUGCUCUGGAUCUACUGCGUUACCUAA | 0.0127 ± 0.0036
CUUAAGGUGUGGAUCAACUGGGUUACCUAA | 0.014 ± 0.0076
CUUAUCCUCUGGAUCUACUGGGUUCCUAA | 0.239 ± 0.11
CUUAUCGUCAGGAUCUACUGGGUUACCUAA | 0.03 ± 0.012
CUUAACCUCUGGAUCUACUGGGUUACCUAAA | 0.0972 ± 0.022
CUUAACCUCUGGGUCUACUGGGUUACCUAA | 0.169 ± 0.029
CUUAACCUCUGGUUCUACUGGGUUACGUAA | 0.12 ± 0.043
CUUAAGCUCUGCAUCUACUGGGUUACCUAA | 0.0767 ± 0.016
CUUAAGCUCUGGAUCUAGUGGGAUACCUAA | 0.00824 ± 0.0045
CUUAACACUCUGGAUCUACUGGGUUACCUAA | 0.0824 ± 0.024
CUUAAGGAGUGGAUCUAGUGGGUUACCUAA | 0.0231 ± 0.0069
CUUAUCGUCUCGAUCUACUGGGUUACCUAA | 0.0585 ± 0.014
CUUAUCCUCUGGAUCUACUGGGUUAUCUAA | 0.0884 ± 0.015
CUUAAGCUCUGGAUCUAGUGGGUUUCCUAA | 0.0199 ± 0.0071
CUUAACCUCUGAUCUACUGGGUUACCUAA | 0.0852 ± 0.019
CUUAACCUCAGCAUCUACUGGGUUACCUAA | 0.111 ± 0.027
CUUAUCCUCUGGUUCUACUGGGUUACCUAA | 0.469 ± 0.1
CUUAUCCUCUGGAUCUACUGGGUAACCUAA | 0.0929 ± 0.021
CUUAAGGACUGGAUCUACAGGGUUACCAAA | 0.0404 ± 0.0091
CUUAUCCUCUGCAUCUACUGGGUUAGCUAA | 0.145 ± 0.054
CUUAUCCUCUGGAUACUACUGGGUUACCUAA | 0.0816 ± 0.019
CUUAUCCUCUGGAUCUACUGGGUUACCUUA | 0.13 ± 0.026

Sequence | pre-steady-state target cleavage rate
CUUAAGGACUGGAUCUACUGGGUAUACCUAA | 0.0248 ± 0.016
CUUAUCCUCUCGAUCUACUGGGAUACCUAA | 0.0565 ± 0.013
CUUAAGCUCUGGAUCUACUGGGUUUCGUAA | 0.0193 ± 0.0086
CUUAUCCUCAGCAUCUACUGGGUUACCUAA | 0.271 ± 0.06
CUUAACCUCUGGAUCAACUGGGUUUCCUAA | 0.101 ± 0.038
CUUAACCUCUGGACUCUACUGGGUUACCUAA | 0.0674 ± 0.018
CUUAUCCUCUCGUUCUACUGGGUUACCUAA | 0.136 ± 0.021
CUUAUCCUCUGGCAUCUACUGGGUUACCUAA | 2.56 ± 1.7
CUUAUCCCUCUGGAUCUACUGGGUUACCUAA | 0.0911 ± 0.022
CUUAAGGAGACGAUCUACUGGGUUACCUAU [g2:g19:cont:t1U] | 0.00667 ± 0.0036
CUUAUCCUCUGGUUCUACUGGGUUACCUUA | 1.12 ± 0.39
CUUAUCCUCUGCAUCUACUGGGUUACCUUA | 0.466 ± 0.13
CUUAAGCACUGCAUCUACUGGGUUACCUAA | 0.0725 ± 0.015
CUUAUCCUCUGGUAGUACUGGGUUACCUAA | 0.103 ± 0.035
CUUAACCUCUGGUUCUACUGGGUUACCAAA | 0.134 ± 0.037
CUUAAGCUCUGGAUCUUGUGGGUUACCUAA | 0.00903 ± 0.0046
CUUAUCCUCUGGAUCUACUGGGUUACCUAA [g2:g26:cont:t1A] | 0.125 ± 0.023
CUUAUCCUCUGGAUCUACUGGGUUACCAA | 0.123 ± 0.022
CUUAUCCUCUGGAUCUACUGGGUAUGCUAA | 0.092 ± 0.023
CUUAAGCUGUGGUUCUACUGGGUUACCUAA | 0.0437 ± 0.014
CUUAAGGACUGGAUCUACUGGGUUACCUAA [g2:g22:cont:t1A] | 0.0428 ± 0.02
CUUAUCCUCUGGUACUACUGGGUUACCUAA | 0.754 ± 0.23
CUUAAGGACUCGAUCUACUGGGUUACCUAA | 0.0128 ± 0.0065
CUUAAGCUCUGUAUCUACUGGGUUACCUAA | 0.0444 ± 0.0099

Sequence | pre-steady-state target cleavage rate
CUUAAGCACUGGUUCUACUGGGUUACCUAA | 0.199 ± 0.043
CUUAACCUCUGGUUCUACUGGGUAACCUAA | 0.14 ± 0.044
CUUAUCCACUGGAUCUACUGGGUUUCCUAA | 0.123 ± 0.034
CUUAUCCUCUGGAACUACUGGGUUACGUAA | 0.197 ± 0.068
CUUAAGCUCUGGCAUCUACUGGGUUACCUAA | 0.453 ± 0.15
CUUAACCUUGGAUCUACUGGGUUACCUAA | 0.134 ± 0.041
CUUAAGGAGAGGAAUCUACUGGGUUACCUAA | 0.00399 ± 0.0036
CUUAUCCUCUGGUUCUACUGGGUUAGCUAA | 0.235 ± 0.069
CUUAAGCACUGGAUCUACUGGGUUACCUAA | 0.113 ± 0.02
CUUAUCCUCUGGAUCUACUGGGUUACGUAA | 0.0586 ± 0.014
CUUAAGGAGACCUACUACUGGGUUACACUAA | < 0.0001
CUUAUCCUCUGGAUCUACUGGGUUCCCUAA | 0.321 ± 0.13
CUUAAGGAGUGGAUCUUCUGGGUUACCUUA | 0.014 ± 0.007
CUUAAGCUCUGGAUGUACUGGGUUUCCUAA | 0.0435 ± 0.021
CUUAUCCUCUGGAUCACUGGGUUACCUAA | 0.0129 ± 0.0061
CUUAUCCUCUGAUCUACUGGGUUACCUAA | 0.123 ± 0.029
CUUAAGGAGUGGAUCUACUGGGUCUACCUAA | 0.00823 ± 0.0039
CUUAUCCUGCUGGAUCUACUGGGUUACCUAA | 0.0776 ± 0.018
CUUAACCUCUGGCAUCUACUGGGUUACCUAA | 2.04 ± 1.1
CUUAUCCUCUGUAUCUACUGGGUUACCUAA | 0.0865 ± 0.015
CUUAUCCUCUGGAUCUUCUGGGUUACCUAA | 0.105 ± 0.019
CUUAACCUCUGGUUCUACUGGGUUACCUUA | 0.3 ± 0.087
CUUAAGGAGUAGGAUCUACUGGGUUACCUAA | 0.00494 ± 0.0041
CUUAUCCUCUGGAUCAACUGGGUUUCCUAA | 0.199 ± 0.072
